In PMC9574860, “Chemical Toolkit for PARK7: Potent, Selective, and High-Throughput” (Journal of Medicinal Chemistry, 2022) one finds Inhibition % data, which are given here for 128 compounds.

SMILES strings stand for the structures. Among all 7,900 compounds or so, about 400 (5.1%) showed an effect of 50% or more. The full list was thinned out, with strong results kept by preference.

Chain of Parkinson's disease protein 7 (PARK7/DJ1) (Q99497 whole entry, looked up, the tested form may be a part): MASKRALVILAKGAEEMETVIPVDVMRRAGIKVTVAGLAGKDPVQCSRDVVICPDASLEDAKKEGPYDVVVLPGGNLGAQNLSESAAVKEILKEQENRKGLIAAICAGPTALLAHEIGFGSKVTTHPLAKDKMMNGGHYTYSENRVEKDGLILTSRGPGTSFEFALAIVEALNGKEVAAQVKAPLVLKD

The target of this test is Parkinson's disease protein 7 (PARK7/DJ1) (human, UniProt Q99497). The test can be described thus: primary screen, percent inhibition; read as competition with a fluorescent probe by fluorescence polarization; higher = more effect of the substance. The following applies: 100 µM. The essentials:
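Covalent fragments at 100 μM final were incubated 2 h with 0.2 μM PARK7, then 20 nM probe JYQ-107 added for a further 2 h. Fluorescence polarization read at 480/520 nm; relative FP loss versus reference controls gave remaining enzyme activity.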
Consider `Cc1c(C#N)c(S)nc2c1CCC2`, for which the Inhibition % is 15.1%.

With `O=C(CCl)c1ccc2c(c1)CCN(C(=O)C(F)(F)F)C2`, the Inhibition % was found to be 2.68%.

Turning to `CN(Cc1cccc(F)c1)C(=O)CCl`, the Inhibition % amounted to 44.5%.

Consider `CC1(S(=O)(=O)NC2CN(c3ccc(F)cc3)C2=O)CC1` (centres unmarked), for which the Inhibition % is on record as 10.3%.

In the case of `COc1c(C)cc(S(=O)(=O)n2nc(C)cc2C)c(C)c1C`, the Inhibition % came out at 7.42%.

As for `C=CC(=O)N1CCC(N(C)C(=O)N(C)C)C1` (centres unmarked), the Inhibition % is given as 28.7%.

With `CN(C)c1ccc(Cl)cc1NC(=O)CCl`, the Inhibition % was determined as 1.39%.

On to `CC1CC(N2CCc3c(nc(C4CC4)n3C)C2)C(=O)O1` (centres unmarked), for which the Inhibition % is 5.37%.

In the case of `CCCn1nc2c(cc1=O)CN(C1CC(C)OC1=O)CC2` (centres unmarked), the Inhibition % is recorded as 86.8%.

Take `O=C1OCCC1N1C(=O)c2ccccc2S1(=O)=O` (centres unmarked): the Inhibition % was 6.02%.

As to `C=C(Cl)CSc1nc2ccsc2c(=O)n1C`, the Inhibition % was found to be 13.1%.

`C=CC(=O)NCCc1ccc(F)cn1`: the Inhibition % is given as -26.8%.

Take `COc1ncc(S(=O)(=O)F)cn1`: the Inhibition % turned out to be 31.2%.

Take `O=c1c2ccccc2nc(S)n1CCS`: the Inhibition % is recorded as 7.43%.

Consider `COc1cccc(NC(=O)CCCl)c1`, for which the Inhibition % is given as 11.2%.

In the case of `CC1(C)COCCN1Cn1nc(-c2ccccc2)oc1=O`, the Inhibition % is 8.59%.

With `CCc1cnccc1C(=O)N1CCCC(C2OCCO2)C1` (centres unmarked), the Inhibition % turned out to be 12.5%.

Regarding `O=C(CCl)NCc1ccc(Cl)cc1`, the Inhibition % worked out at 2.75%.

`Cc1ccc(CN(C)C(=O)CCl)o1`: the Inhibition % is 40.8%.

As to `FC(F)(F)c1ccccc1OCC1CO1` (centres unmarked), the Inhibition % stood at 11.7%.

Regarding `C=CC(=O)N1CCC(c2ncno2)CC1`, the Inhibition % turned out to be 9.72%.

On to `O=C(CCl)Nc1ccc2c(c1)OC1(CCCC1)O2`, for which the Inhibition % is 78.4%.

Turning to `O=C(CCl)NC(=O)c1ccc(OC(F)F)cc1`, the Inhibition % stood at 28.9%.

For `O=C(CCl)N1CCN(C(=O)C2CC2)CC1`, the Inhibition % was found to be 56.1%.

As to `C#Cc1ccc(C=C(C#N)C(=O)Nc2ccncc2)cc1`, the Inhibition % is recorded as 73.3%.

As for `Cc1ccsc1-c1nnc(NC(=O)CCl)o1`, the Inhibition % came out at 10.8%.

Consider `Cc1nn(-c2ccccc2)c(C)c1NC(=O)CCl`, for which the Inhibition % stood at 6.29%.

As to `CCc1ccccc1NC(=O)CCl`, the Inhibition % is reported as 13.2%.

Turning to `N#Cc1nc(-c2ccco2)oc1N1CCN(C(=O)CCl)CC1`, the Inhibition % turned out to be 51.4%.

As for `Cn1cc(C=CC(=O)N2CCc3ccccc32)cn1`, the Inhibition % came out at 3.76%.

Regarding `C=CC(=O)N1CCOCC1CC(F)F` (centres unmarked), the Inhibition % is reported as 17%.

On to `COc1ccccc1-c1nnc(-c2ccc(S(=O)(=O)F)cc2)o1`, for which the Inhibition % stood at 9.83%.

With `CN1CCCN(C(=O)c2ccc(S(=O)(=O)F)cc2)c2ccccc21`, the Inhibition % is 17.9%.

Take `NS(=O)(=O)c1cccc(NC(=O)Oc2ccccc2)c1`: the Inhibition % came to 4.87%.

`CC1CC(Sc2ccccn2)C(=O)O1` (centres unmarked): the Inhibition % is on record as 5.37%.

With `COc1ccc(C(=O)CCl)cc1F`, the Inhibition % is on record as 91.7%.

With `CC(CNc1nccnc1C#N)c1ccc(F)c(F)c1` (centres unmarked), the Inhibition % worked out at 22.4%.

For the compound `CC1Cc2ccccc2N1C(=O)CCl` (centres unmarked), the Inhibition % is given as 8.22%.

In the case of `C=CC(=O)NC1C(C)C(OC)C12CCC2` (centres unmarked), the Inhibition % is on record as 50%.

As to `O=C(O)C1CC(O)CN1C(=O)C=Cc1ccc(F)cc1` (centres unmarked), the Inhibition % is given as 2.28%.

In the case of `OB(O)c1ccc(OCc2ccc(Cl)cc2)cc1`, the Inhibition % is reported as -0.814%.

For the compound `O=C(CCl)Nc1ccc([N+](=O)[O-])cc1C(F)(F)F`, the Inhibition % stood at 12.1%.

For the compound `N[C@@H]1CCN(C(=O)C=Cc2cc3ccccc3o2)C1`, the Inhibition % is recorded as 18.2%.

For the compound `COc1ccc(NCCS(=O)(=O)F)cc1.Cl`, the Inhibition % amounted to 44.4%.

With `COC(=O)c1ccc(Cl)cc1S(=O)(=O)F`, the Inhibition % is 96.1%.

Take `N#CC=C1NC(=O)c2ccccc2S1`: the Inhibition % was 28.7%.

For `O=C(CCl)Nc1cc2c(cc1[N+](=O)[O-])OCCCO2`, the Inhibition % was 3.15%.

Turning to `CC1CC(Sc2nncn2-c2ccccc2F)C(=O)O1` (centres unmarked), the Inhibition % worked out at 0.0122%.

In the case of `Cc1ccc(Sc2ccc(NC(=O)CCl)cc2)c(C)c1`, the Inhibition % is given as 25.5%.

Consider `CC(C)C(=O)Nc1ccc(CNC(=O)n2ccnc2)cc1`, for which the Inhibition % was determined as 0.0136%.

Turning to `O=S(=O)(C=Cc1ccc(Cl)cc1)NCC1CCCO1` (centres unmarked), the Inhibition % is 6.48%.

In the case of `O=C(CCl)N1CCNC1=O`, the Inhibition % was 78%.

Turning to `C=CC(=O)N1CC2(CCOCC2)C1C(C)C` (centres unmarked), the Inhibition % is listed as 7.75%.

For `CC(=O)Nc1ccc(OC(=O)N(C)C)cc1`, the Inhibition % was 10.8%.

Consider `CC(C)c1ccc(CCNC(=O)CCl)cc1`, for which the Inhibition % is given as 22%.

Take `CC1(C)OB(c2cc(Cl)ccc2N)OC1(C)C`: the Inhibition % is reported as 13.4%.

`O=C(Nc1cccc(S(=O)(=O)F)c1)C1(CF)CCOCC1`: the Inhibition % is 95.3%.

On to `Cc1cc(C)n(S(=O)(=O)N2CCCCC2)n1`, for which the Inhibition % turned out to be 7.02%.

For the compound `N#Cc1ccc(NC(=O)CCCl)cc1`, the Inhibition % came to 9.81%.

On to `C=CC(=O)NCc1ccc2c(c1)OCO2`, for which the Inhibition % came out at 11.2%.

On to `O=C(CCl)Nc1ccc(Cl)cc1Cl`, for which the Inhibition % is listed as 18%.

On to `C=CC(=O)N1CCCC(c2ccc(F)c(F)c2)C1` (centres unmarked), for which the Inhibition % amounted to 9.29%.

Consider `COC(=O)c1ccc(S(=O)(=O)F)cc1F`, for which the Inhibition % is recorded as 4.21%.

Turning to `Cn1cnc(NS(=O)(=O)c2ccc(S(=O)(=O)F)cc2)n1`, the Inhibition % is listed as 5.05%.

With `O=C(CCl)NC(=O)NCCc1cccs1`, the Inhibition % was 11.2%.

Turning to `CS(=O)(=O)OCC1(C#N)CCCCC1`, the Inhibition % turned out to be 8.05%.

With `CC1CCc2ccccc2N1C(=O)CCl` (centres unmarked), the Inhibition % turned out to be 100%.

Regarding `O=C(CCl)NCc1ccc(OC(F)(F)F)cc1`, the Inhibition % is reported as 5.21%.

As for `C=CC(=O)NC(C)(C)c1cnn(C)c1`, the Inhibition % came out at 3.17%.

Consider `O=[N+]([O-])c1ccccc1S(=O)(=O)F`, for which the Inhibition % was determined as 99.1%.

For the compound `C=CC(=O)N1c2cc(OC)ccc2NC(=O)C1C` (centres unmarked), the Inhibition % is on record as 9.84%.

As to `CC(C)c1nc(C#N)cs1`, the Inhibition % is 5.66%.

On to `C=CC(=O)N1CCC(C#N)(COC)CC1`, for which the Inhibition % came to 5.2%.

For `O=C(CCl)NCC1Cc2ccccc2O1` (centres unmarked), the Inhibition % was determined as 26.5%.

In the case of `Cl.O=C(CCl)NCCc1cccc2cccnc12`, the Inhibition % is 30.3%.

Turning to `CC1(C)OB(Cc2cc(F)cc(F)c2)OC1(C)C`, the Inhibition % stood at 6.97%.

In the case of `C=CC(=O)Nc1cccc(C(F)F)c1`, the Inhibition % was determined as 6.09%.

For the compound `O=C1OCCC1N1CCN(C(=O)c2cccs2)CC1` (centres unmarked), the Inhibition % came out at 9.27%.

As to `C=CC(=O)Nc1ccccc1CN1CCOCC1`, the Inhibition % is on record as 8.41%.

In the case of `CN(Cc1cc(C#N)ccc1F)C(=O)CCl`, the Inhibition % is listed as 50.3%.

Regarding `N#Cc1cc(Cl)nc(C2CC2)n1`, the Inhibition % is reported as 4.67%.

For the compound `CN(CC(=O)Nc1c(Cl)cccc1Cl)C(=O)CCl`, the Inhibition % came to 7.36%.

For the compound `Cc1ccc2[nH]c3c(c2c1)CN(C(=O)n1ccnc1)CC3`, the Inhibition % was found to be 67.1%.

As to `C=CC(=O)Nc1ccccc1`, the Inhibition % is reported as 3.57%.

As to `O=C(O)c1ccc2c(=O)[nH]c(S)nc2c1`, the Inhibition % came out at 11.3%.

Take `CN1CCN(CCCCl)CC1.Cl.Cl`: the Inhibition % is 9.44%.

`CC(=O)c1ccccc1NC(=O)CCl`: the Inhibition % was 19%.

As for `CC1CCC(N(C(=O)CCl)C2CC2)CC1` (centres unmarked), the Inhibition % worked out at 74.1%.

With `NC(=O)c1ccsc1NC(=O)CCl`, the Inhibition % worked out at 84.7%.

For `Cc1nc(C#N)c(N2CCN(C(=O)CCl)CC2)o1`, the Inhibition % is given as 38.4%.

For the compound `O=S(=O)(F)c1ccc(S(=O)(=O)F)cc1`, the Inhibition % came out at 7.58%.

For `C#CCN1CCN(c2oc(-c3ccco3)nc2C#N)CC1`, the Inhibition % stood at 53.7%.

`Cn1cc(C(=O)CCl)nn1`: the Inhibition % was found to be 3.33%.

Turning to `ClCCCc1nc2ccccc2o1`, the Inhibition % is reported as 16.4%.

Regarding `NC(=O)c1cc(-c2ccccc2)sc1NC(=O)CCl`, the Inhibition % is given as 79.3%.

As to `Cc1cc(NC(=O)CCl)ccc1Br`, the Inhibition % is 32.6%.

As for `O=C(c1ccccc1)N1CCC(CCl)C1` (centres unmarked), the Inhibition % was found to be 2.86%.

On to `COc1ccc2nc(C#N)ccc2c1`, for which the Inhibition % is reported as 3.18%.

For the compound `O=C(CCl)N1CCN(C(=O)CCl)CC1`, the Inhibition % worked out at 36.5%.

Take `Nc1ccccc1S(=O)(=O)F`: the Inhibition % was 44.7%.

As for `COc1cc2c(B3OC(C)(C)C(C)(C)O3)cn(C)c2cn1`, the Inhibition % is reported as 6.59%.

With `O=C(N1CCc2[nH]c3ccccc3c2C1)n1ccnc1`, the Inhibition % stood at 52.4%.

For the compound `CS(=O)(=O)Nc1ccc(B(O)O)cc1`, the Inhibition % came to 9.91%.

For the compound `CC1CC(N2CCN(C)c3ccccc3C2)C(=O)O1` (centres unmarked), the Inhibition % stood at 0.987%.

For `N#Cc1cc(C(=O)O)ccn1`, the Inhibition % is reported as 4.99%.

With `CS(=O)(=O)c1ccc(CNC(=O)CCl)cc1`, the Inhibition % was found to be 10.2%.

As to `O=C(Nc1ccc(Cl)cc1)N1CCCCC1C1OCCO1` (centres unmarked), the Inhibition % turned out to be 5.3%.

In the case of `CN(C)S(=O)(=O)c1cccc(NC(=O)CCl)c1`, the Inhibition % is reported as 15.5%.

Turning to `O=C(CCl)N1CCCC1=O`, the Inhibition % is listed as 79.2%.

`Cc1[nH]c(C#N)cc1C(=O)O`: the Inhibition % is given as 6.7%.

Consider `N#Cc1ccc2cc(N)ccc2n1`, for which the Inhibition % worked out at 101%.

On to `CC(C)Cn1c(N)c(C(=O)CCl)c(=O)n(C)c1=O`, for which the Inhibition % turned out to be 6.06%.

In the case of `Nc1cccc(OC2CC(=O)N2)c1` (centres unmarked), the Inhibition % was found to be 18.6%.

In the case of `C=CC(=O)N1CC(C)OC(COC)C1` (centres unmarked), the Inhibition % turned out to be 6.19%.

Regarding `N#Cc1cnccc1S`, the Inhibition % was determined as 92.5%.

For the compound `N#Cc1cc(C(=O)NCC2CCc3nccn3C2)c[nH]1` (centres unmarked), the Inhibition % is listed as 16.5%.

As to `O=S(=O)(C=Cc1ccccc1)Nc1ccc(F)cn1`, the Inhibition % is listed as 6.27%.

For `C=CC(=O)N1CCC(Cc2ccncc2)C1` (centres unmarked), the Inhibition % is on record as 6.08%.

As for `CCc1ccc(C=CS(=O)(=O)Nc2onc(C)c2C)cc1`, the Inhibition % amounted to 4.3%.

With `CCC(NC(=O)CCl)c1ccc(Br)cc1` (centres unmarked), the Inhibition % stood at 5.16%.

As for `Nc1cncc(S(=O)(=O)F)c1`, the Inhibition % turned out to be 95.6%.

Turning to `C=CC(=O)NCc1ccc2c(c1)CCO2`, the Inhibition % was 9.41%.

Consider `C=CC(=O)N1CCN(CC(C)C)C(=O)C1`, for which the Inhibition % came out at 0.18%.

Regarding `COc1cc(CO)ccc1B1OC(C)(C)C(C)(C)O1`, the Inhibition % worked out at 4.39%.

With `CC(c1ccc(F)cc1)N(C)C(=O)CCl` (centres unmarked), the Inhibition % is 96.3%.

`C=CC(=O)NCC1CCC2(CCCC2)O1` (centres unmarked): the Inhibition % is 4.84%.

As to `COC(=O)c1ccc(Cl)c(S(=O)(=O)F)c1`, the Inhibition % is 9.08%.

In the case of `CCC1(c2ccccc2)NC(=O)N(NC(=O)CCl)C1=O` (centres unmarked), the Inhibition % was 6.48%.
